Neddylation inh: cullin neddylation inhibition; TR-FRET cullin neddylation, biochemical; inhibition, % at 25 µM; 360,000 compounds, 0.58% hits; AID 651699; in the data active = inhibition above about 36%
TLR4 MyD88 comp: blocks binding of human TLR4 to MyD88; O00206+Q99836; HeLa CL3-4 TLR4/MyD88 BLA complementation, FRET ratio; inhibition, % at 8.4 µM; 200,000 compounds, 0.18% hits; in the data active = inhibition above about 25%;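 also: 0% = vehicle and 100% = reference inhibitor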
GC-A act: GC-A (human) enzyme activation | HEK293 GC-A cells, cGMP TR-FRET, EC30 ANP; 0% at EC30 ANP, 100% saturating ANP | activation, % at 10 µM | 370,000 compounds, 0.14% hits | P16066; in the data active = activation above about 40%
Target sequence (P16066 whole entry, looked up): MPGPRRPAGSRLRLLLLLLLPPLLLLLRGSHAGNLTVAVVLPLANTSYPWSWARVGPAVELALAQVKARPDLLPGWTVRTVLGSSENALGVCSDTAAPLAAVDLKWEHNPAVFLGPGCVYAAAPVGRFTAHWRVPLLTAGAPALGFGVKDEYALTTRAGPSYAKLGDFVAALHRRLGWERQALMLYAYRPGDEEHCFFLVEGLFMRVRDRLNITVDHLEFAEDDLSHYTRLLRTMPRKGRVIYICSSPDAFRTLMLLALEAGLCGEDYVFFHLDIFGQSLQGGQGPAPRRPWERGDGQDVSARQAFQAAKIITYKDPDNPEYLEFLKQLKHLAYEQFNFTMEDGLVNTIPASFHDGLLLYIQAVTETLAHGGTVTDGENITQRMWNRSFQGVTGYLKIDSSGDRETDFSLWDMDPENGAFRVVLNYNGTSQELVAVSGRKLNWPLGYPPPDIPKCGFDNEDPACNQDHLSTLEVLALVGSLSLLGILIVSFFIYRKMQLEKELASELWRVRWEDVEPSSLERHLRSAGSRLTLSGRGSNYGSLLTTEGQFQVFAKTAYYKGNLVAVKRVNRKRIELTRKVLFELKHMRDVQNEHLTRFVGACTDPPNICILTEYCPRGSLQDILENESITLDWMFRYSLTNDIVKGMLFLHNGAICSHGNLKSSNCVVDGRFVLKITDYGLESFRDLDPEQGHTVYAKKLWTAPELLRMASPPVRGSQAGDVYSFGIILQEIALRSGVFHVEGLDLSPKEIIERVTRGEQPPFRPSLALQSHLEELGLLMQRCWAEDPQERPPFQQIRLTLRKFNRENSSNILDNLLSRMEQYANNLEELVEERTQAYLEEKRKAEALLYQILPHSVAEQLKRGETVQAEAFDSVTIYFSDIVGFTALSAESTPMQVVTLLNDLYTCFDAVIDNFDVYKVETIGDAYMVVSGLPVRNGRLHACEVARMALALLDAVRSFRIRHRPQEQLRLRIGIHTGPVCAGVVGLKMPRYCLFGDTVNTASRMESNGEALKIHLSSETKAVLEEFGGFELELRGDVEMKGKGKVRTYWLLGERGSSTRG
NPR2 activator: GC-B (human) receptor activation; AID 1920062; HEK293-GC-B cells, CNP EC30, cGMP TR-FRET; 0% at EC30 CNP, 100% saturating CNP; activation, % at 10 µM; 370,000 compounds, 0.11% hits;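 active = activation at 10 µM reaching about 35% in either raw or pattern-adjusted values, limit read from the data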
TLR9-MyD88 inh: inhibitors of human TLR9-MyD88 binding; CHO BLA complementation TLR9-MyD88, CCF4 FRET ratio; AID 504734; inhibition, % at 4.98 µM; 340,000 compounds, 0.21% hits; Q9NR96+Q99836;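 active = inhibition above the mean over all tested compounds plus 3 SD, cut at about 21% in these data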;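 also: 0% = DMSO only wells and 100% = clavulanate BLA inhibitor control wells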
NOD2-RIPK2 inh: inhibitors of human NOD2-RIPK2 interaction | inhibition, % at 4.98 µM | 360,000 compounds, 0.38% hits | O43353 | CHO BLA complementation NOD2-RIPK2, CCF4 ratio | AID 624267; in the data active = inhibition above about 21%;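 also: 0% = vehicle only and 100% = reference blocker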
The depositor's hits bear a star; i = inactive; . = not tested or not shown. A selection: hits, their analogues and other compounds. The true share with any hit is near 1.2%.

SMILES	Neddylation inh	TLR4 MyD88 comp	GC-A act	NPR2 activator	TLR9-MyD88 inh	NOD2-RIPK2 inh
O=[N+]([O-])c1cc(/C=N/NC(=S)Nc2ccccc2Cl)ccc1Cl	-11	0	58*	-5	20	14
CCN(CC)C(=O)Oc1ccc2oc(=O)cc(-c3cc4cccc(OC)c4o3)c2c1	48*	.	6	9	-3	0
COc1ccc(CN2CCC[C@]3(N[C@H](c4ccccc4)[C@@H]4C(=O)N(C)C(=O)[C@@H]43)C2=O)cc1	0	.	-3	8	1	-4
CCOc1ccc(CCNC(=O)c2cc3ccsc3n2C)cc1OCC	.	.	-2	-6	.	.
NC(c1csc(Nc2nccc(C(F)(F)F)n2)n1)C1CCCCC1 (configuration not stated)	-4	.	-1	50*	.	1
O=C(NCc1cccnc1)/C(=C/c1ccc(-c2cccc(C(F)(F)F)c2)o1)NC(=O)c1ccccc1	28	7	-1	9	1	2
CC(=O)Nc1cccc(-c2cn3ccc(C)cc3n2)c1	.	2	0	-6	5	-8
Cc1c(NS(=O)(=O)c2cccc(C(=O)OCC(=O)c3ccc(Cl)cc3)c2)c(=O)n(-c2ccccc2)n1C	-18	.	61*	-2	1	-23
Cc1cc(F)ccc1-c1cc(C(=O)NCc2cccs2)[nH]n1	1	.	-2	1	.	-14
COc1ccccc1/C=C1\SC(=S)N(CCC(=O)Nc2cc(C)on2)C1=O	-11	.	-1	-4	-4	-5
COC(=O)[C@]1(CNC(=O)c2cc(F)ccc2F)CC(=O)N(C)[C@@H]1c1ccccc1	.	.	4	3	.	.
Nc1nsc2ccccc12	-7	4	-1	1	-2	6
CC(C)C[C@@H]1COc2cc(Br)ccc2S(=O)(=O)N1Cc1cn(Cc2ccccc2)nn1	.	.	0	3	.	.
COc1ccc(C(=O)NC(=S)NNC(=O)c2ccccc2O)cc1	1	.	2	-1	10	-4
CCOc1ccc(C(C(=O)NCC2CCCO2)N(C(=O)c2snc(C(N)=O)c2N)c2cccc(F)c2)cc1 (configuration not stated)	.	.	7	1	-5	-2
CC1(c2nnnn2Cc2ccccc2)CCC(=O)N1CCOc1ccccc1 (configuration not stated)	-6	.	-9	-1	.	-1
CN(Cc1ccccc1)C(=O)OCc1cn(Cc2ccccc2)nn1	.	.	1	2	.	.
Cc1cc(/C=N/NC(=O)c2cccs2)c(C)n1-c1ccccc1	40*	0	-5	-9	7	-1
O=C(OCc1cn(Cc2ccccc2C(F)(F)F)nn1)N1CCOCC1	.	.	1	-6	.	.
CCOC(=O)c1cnc2cc3c(cn2c1=O)CCCC3	40*	6	3	-4	2	-10
COc1ccc(C2C(C#N)=C(C)NC3=C2C(=O)CC(C)(C)C3)cc1 (configuration not stated)	42*	8	-1	-1	-4	-2
CCCOc1ccc(F)cc1-c1cc(C(=O)Nc2ccccc2)[nH]n1	-9	.	3	4	.	-18
COc1ccc(NC(=O)COc2ccc3c(C)cc(=O)oc3c2)cc1S(=O)(=O)N1CCCCC1	43*	.	-1	-5	3	-6
Cc1csc(NC(=O)CSCC(=O)O)c1-c1nc2ccccc2s1	44*	.	4	1	2	-4
O=C(OCC#CCSc1nnc(-c2cccc3ccccc23)o1)c1ccsc1	.	.	0	-3	.	.
SMILES	Neddylation inh	TLR4 MyD88 comp	GC-A act	NPR2 activator	TLR9-MyD88 inh	NOD2-RIPK2 inh
CCOC(=O)C1=C(C)N=c2s/c(=C/c3ccc(OCC(=O)O)c(OC)c3)c(=O)n2C1c1ccc(Cl)cc1 (configuration not stated)	65*	.	-2	-5	3	5
CCOc1ccc(/C=N/n2c(-c3n[nH]c4c3CCC4)n[nH]c2=S)cc1	.	.	0	-13	.	.
CN(C)CCC(=O)c1ccc(F)cc1	-5	.	72*	0	-2	4
CCC1=NN2C(=N)/C(=C/c3cc(C)n(Cc4ccccc4)c3C)C(=O)N=C2S1	17	.	3	5	-1	-5
Cc1nc2ccc(Br)cc2c(-c2ccccc2)c1C(=O)O	i	.	44*	17	-3	-12
COc1ccc(-c2nc3ccccc3n2Cc2ccccc2)cc1	15	10	37	39*	-13	-5
O=C(O)c1cc(-c2ccc3c(c2)OCO3)nc2ccc(Cl)cc12	54*	.	1	-2	-5	3
COC[C@H]1CCCN1c1ccc2c(c1)O[C@H]1CCN(C1)S2(=O)=O	.	.	3	5	.	.
Cc1cc(Nc2ccc(Cl)cc2)n(-c2ccccc2)n1	8	13	6	5	7	10
O=C(OCC(=O)N1CCN(C(=O)c2ccco2)CC1)c1cc(-c2ccco2)nc2ccccc12	45*	11	-3	1	2	-14
COc1ccc(/C=N/NC(=O)c2cc3c(OC)ccc(OC)c3[nH]2)cc1O	41*	.	-15	-4	2	19
COc1ccc2[nH]c(C(=O)O)c(NS(=O)(=O)c3ccc(C)cc3C)c2c1	48*	.	2	0	-6	-9
O=[N+]([O-])/C=C/c1c(OCc2ccccc2)ccc2ccccc12	-16	13	.	.	27*	82*
Cc1ccc(C(=O)CCS(=O)(=O)c2ccc(Br)cc2)cc1	-28	.	46*	-5	6	3
COc1cc2cc(-c3ccc(O)cc3O)nc(C)c2cc1OC	-19	.	-47	-14	1	-2
Nc1nnc(COc2ccc(Br)cc2Br)s1	3	-5	58*	0	-1	-5
CNc1nc(N)c([N+](=O)[O-])c(Nc2cccc(OC)c2)n1	.	.	7	-5	.	.
COc1ccccc1-n1c(C)cc(/C=C2/C(=N)N3C(=NC2=O)SN=C3S(C)(=O)=O)c1C	59*	10	0	-6	-4	-10
CCN(CC)C(=O)CC[C@@H]1CC[C@]2(CCCN(C(=O)c3cccnc3)C2)O1	.	.	3	-4	.	.
COc1ccc(C[N+]2=C(N)NC3=C4CCCCC4n4c(=O)n(-c5ccccc5)c(=O)n4C3C2)c(OC)c1 (configuration not stated)	.	.	-33	-24	.	.
COCCn1c(SCC(=O)NC(=O)NC(C)(C)C)nc2ccccc21	-3	-7	0	4	-8	0
C=CCOc1ccc(/C=C2/C(=O)ON=C2C)cc1OC	-4	.	41*	23	-14	-4
Cn1c(=NC(=O)CCS(=O)(=O)c2ccccc2)sc2cc(F)ccc21	-389	.	62*	35	-13	-13
CN1/C(=C\C(=O)c2cccnc2)C(C)(C)c2ccccc21	.	15	-2	-2	7	-4

Screens (PubChem BioAssay)
